This is part of a sample that, as a whole, favours compounds with a hit. Of some 83,000 tested, about 20% had one in any assay.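 Values shown are percent growth following 48 h exposure of cells in 96-well plates to a single concentration of compound; below 10 was considered active.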 A number with no mark means an inactive call. Active and inactive are the calls of the source.

This is an account of results in PubChem BioAssay (NCI).

Test systems include NCI-H23 lung; NCI-H226 lung; NCI-H322M lung; HOP-62 NSCLC; NCI-H460 lung; HOP-92 NSCLC; NCI-H522 lung; A549/ATCC NSCLC; 786-0 renal; COLO 205 colon; DU-145 prostate; K-562 leukemia; MALME-3M melanoma; MDA-MB-231 breast; RXF 393 renal; SF-268 CNS; SF-295 CNS; SF-539 CNS; UACC-257 melanoma; M14 melanoma.
Assay in all cases: NCI-60 one-dose screen, 48 h (100 = growth as untreated, 0 = no growth, -100 = all killed)
Conditions in all cases: 10 µM unless noted

As for `O=c1cc(Cl)[nH]c(=O)[nH]1`, the growth was 98.9% in the experiment with NCI-H23 lung; 97.5% with NCI-H226 lung; 98.9% in the experiment on NCI-H322M lung; 83.2% with HOP-62 NSCLC; 108% with NCI-H460 lung; 98.2% in the experiment with HOP-92 NSCLC. For the same compound, the growth in the experiment on NCI-H522 lung was 67.7%; with A549/ATCC NSCLC, 79.5%; in the experiment with 786-0 renal it was 101%; in the experiment on COLO 205 colon it was 97.5%; in the experiment with DU-145 prostate, 107%; in the experiment with K-562 leukemia, 104%. Further, the growth in the experiment on MALME-3M melanoma was 112%; with MDA-MB-231 breast it was 111%; with RXF 393 renal, 101%; in the experiment with SF-268 CNS, 101%; in the experiment on SF-295 CNS it was 101%; with SF-539 CNS it was 105%. For the same compound, the growth in the experiment on UACC-257 melanoma was 89.1%; in the experiment on M14 melanoma, 97.6%.
Regarding `COC(=O)/C=C/C(=O)c1cc(C)cc(C)c1O`, the growth was 97.5% in the experiment on NCI-H23 lung; 102% in the experiment on NCI-H226 lung; 101% in the experiment on NCI-H322M lung; 96.6% with HOP-62 NSCLC; 111% in the experiment on NCI-H460 lung; 113% with HOP-92 NSCLC. Besides, the growth is 92.9% with NCI-H522 lung; 98.6% in the experiment on A549/ATCC NSCLC; 100% in the experiment with 786-0 renal; 108% with COLO 205 colon; 103% in the experiment on DU-145 prostate; 103% with K-562 leukemia. Also, the growth with MALME-3M melanoma was 95.7%; in the experiment on MDA-MB-231 breast it was 114%; in the experiment on RXF 393 renal, 116%; with SF-268 CNS, 95.9%; in the experiment on SF-295 CNS, 93.5%; in the experiment on SF-539 CNS, 99.5%. Moreover, the growth in the experiment with UACC-257 melanoma is 99.8%; with M14 melanoma it was 102%.
In the case of `COc1ccc(-c2nnc(SCC(=O)Nc3ccc(C(=O)/C=C/c4ccc(Cl)cc4)cc3)o2)cc1OC`, the growth in the experiment with NCI-H23 lung was 79%; with NCI-H226 lung it was 85.7%; in the experiment with NCI-H322M lung it was 87.4%; in the experiment with HOP-62 NSCLC it was 71.8%; in the experiment with NCI-H460 lung, 70%; in the experiment on HOP-92 NSCLC it was 29.7%. For the same compound, the growth with NCI-H522 lung is 16.7%; with A549/ATCC NSCLC, 90.7%; in the experiment with 786-0 renal, 70.8%; in the experiment on COLO 205 colon, 116%; in the experiment with DU-145 prostate, 78.9%; in the experiment on K-562 leukemia, 52%. Further, the growth in the experiment on MALME-3M melanoma was 5.79% (active); in the experiment on MDA-MB-231 breast it was 76.3%; with RXF 393 renal, 95.9%; in the experiment on SF-268 CNS it was 82.2%; in the experiment with SF-295 CNS, 80.4%; in the experiment with SF-539 CNS it was 54.5%. Besides, the growth with UACC-257 melanoma was 91.4%; in the experiment on M14 melanoma, 81.7%.
Regarding `NS(=O)(=O)c1ccc(-n2nc(-c3ccc(Cl)cc3)ccc2=O)cc1`, the growth with NCI-H23 lung was 91.1%; in the experiment with NCI-H226 lung, 103%; with NCI-H322M lung it was 110%; in the experiment on HOP-62 NSCLC, 94.3%; in the experiment with NCI-H460 lung it was 98%; in the experiment with HOP-92 NSCLC it was 90.9%. Also, the growth is 16% with NCI-H522 lung; 95.4% in the experiment on A549/ATCC NSCLC; 92.9% in the experiment on 786-0 renal; 113% in the experiment with COLO 205 colon; 102% in the experiment on DU-145 prostate; 45.9% in the experiment with K-562 leukemia. Moreover, the growth was 113% in the experiment on MALME-3M melanoma; 118% with MDA-MB-231 breast; 95.6% in the experiment on RXF 393 renal; 96.5% in the experiment with SF-268 CNS; -4.7% (active) in the experiment with SF-295 CNS; 84.4% in the experiment on SF-539 CNS. Besides, the growth in the experiment on UACC-257 melanoma was 96.6%; with M14 melanoma, 96.2%.
As for `O=C(Nc1ccc(-n2ccc3c(NC(=O)c4ccccc4)nccc32)cc1)Nc1ccc(Cl)c(Cl)c1`, the growth with NCI-H23 lung is 42.4%; in the experiment on NCI-H226 lung, 68%; in the experiment with NCI-H322M lung, -5.58% (active); in the experiment on HOP-62 NSCLC it was -58.1% (active); with NCI-H460 lung, -65.4% (active); with HOP-92 NSCLC, -6.97% (active). The growth was -58.6% (active) with NCI-H522 lung; -75.8% (active) in the experiment on A549/ATCC NSCLC; -84% (active) in the experiment on 786-0 renal; -53.4% (active) in the experiment with COLO 205 colon; -32.6% (active) with DU-145 prostate; -27.3% (active) in the experiment on K-562 leukemia. Further, the growth in the experiment on MALME-3M melanoma is -46.9% (active); with MDA-MB-231 breast, -65.2% (active); in the experiment on RXF 393 renal it was -93.9% (active); with SF-268 CNS, 1.8% (active); in the experiment on SF-295 CNS it was -67% (active); in the experiment on SF-539 CNS, -58.6% (active). The growth with UACC-257 melanoma was -69% (active); with M14 melanoma, -69.8% (active).
As for `COc1cc(C(=O)NNC(=O)c2ccccc2C(=O)O)cc(OC)c1OC`, the growth in the experiment with NCI-H23 lung was 15.9%; in the experiment on NCI-H226 lung, 74.6%; with NCI-H322M lung, 80.7%; with HOP-62 NSCLC, 51.6%; in the experiment on NCI-H460 lung it was 11.9%; in the experiment on HOP-92 NSCLC, 55.3%. Further, the growth in the experiment with NCI-H522 lung is 32.2%; with A549/ATCC NSCLC, 52.7%; in the experiment on 786-0 renal, 38.8%; in the experiment on COLO 205 colon, 37.5%; in the experiment on DU-145 prostate, 56.8%; with K-562 leukemia, 43.1%. In addition, the growth in the experiment with MALME-3M melanoma was 62%; in the experiment on MDA-MB-231 breast, 45.2%; in the experiment on RXF 393 renal it was -3.15% (active); in the experiment on SF-268 CNS, 53.8%; in the experiment with SF-295 CNS, 46.8%; in the experiment on SF-539 CNS it was 30.1%. Besides, the growth with UACC-257 melanoma was 69.9%; with M14 melanoma it was 51.4%.
As for `Cc1nc(-c2ccc(Cl)cc2)ccc1NC(=O)Nc1cccc(C(F)(F)F)c1`, the growth in the experiment with NCI-H23 lung is 95.6%; with NCI-H226 lung, 97.9%; in the experiment on NCI-H322M lung, 109%; in the experiment with HOP-62 NSCLC, 109%; in the experiment with NCI-H460 lung, 64.5%; with HOP-92 NSCLC, 96.4%. Also, the growth is 52.9% in the experiment with NCI-H522 lung; 93.1% in the experiment with A549/ATCC NSCLC; 101% in the experiment on 786-0 renal; 121% with COLO 205 colon; 97.6% with DU-145 prostate; 80.6% with K-562 leukemia. For the same compound, the growth was 126% in the experiment on MALME-3M melanoma; 115% with MDA-MB-231 breast; 104% with RXF 393 renal; 98.4% in the experiment on SF-268 CNS; 98.4% in the experiment on SF-295 CNS; 94.1% with SF-539 CNS. The growth with UACC-257 melanoma was 98.9%; in the experiment with M14 melanoma it was 101%.
